Results on 40 sequences are retold here after the supplement of paper PMC6555819.

This assay concerns VDR:RXRa (NR concentration 270 nM, RXRa partner concentration 90 nM). Nature of the assay: PBM binding z-score (relative to random genomic background probes); higher = stronger binding; sequences stand for … in GC…GCGATTGACAGCGTAGAATGAAGG
The procedure:
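Protein-binding microarray (Agilent 4x180K custom design, double-stranded 60-nt probes: 5' GC cap, 34-nt variable region, 24-nt constant primer region; full probe sequence given). Purified or IVT nuclear receptor:RXRα heterodimers (3:1 NR:RXRα, mostly 270:90 nM) or homodimers were incubated for 1 h in PBS with 2% milk and no ligand, then detected with Alexa488 antibodies. Fluorescence from o1-orientation probes (~5 replicates averaged) was converted to z-scores against 500 random hg19 background probes. Variable regions are seed direct-repeat (DR0–DR5) sites, all their single-nucleotide variants and half-site ablations.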
In turn, GGAACGAGGGCAAAGTTGATAGAATCTGTCGACG yielded a PBM binding z-score of 1.34.
The result for GATACAGGGTCAGTTAGAGGCCAGAGTATGGAAA reads 2.97.
The result for CCTGCTAGGTCATTGGTCAGCTAAAGCAGCTCGC reads 2.1; that for ACAGACAGGTGATGAAAGTAACTCAGGCTATCAT, -0.184; that for CGAACTAGGTCAGTGACAGGACAGTGAATAGTAA, 0.664.
The result for TCGAGTAGGTTACCAATGGGGGATTCAGCTTTCT reads 0.83; that for CGCCAAAGTTCAAGGTAACGTAACAGAAAGCAGC, 3.76; that for ATCGAAAGGTCGGGAGGTGAGTATACAGAAAGGC, 2.24.
For GTTTACGGGTCAAAGGTTATAGCATGAATAGAAT, the PBM binding z-score stood at 5.82.
The result for GCTAGTTGGTCAGTAAAAGGTCACGCACCGGTCG reads 4.36.
As to GCTAGCAGGCGATTTGGGTCACTCAATGACGGGC, the PBM binding z-score was -0.205.
The result for TCTTGTAGATCATCAGGTTAAGAAAGCTGGCCAA reads 0.814.
The result for ATCGAAAGGTCGAAGGTGAGTATGCCCACCCGAA reads 2.68; that for CCAATTAGTTGACCATAAGGGCAACCGAAGCTCG, 0.678.
With CGTCCAAGGTCAAGGTCAGTTAAAGAGACTCGAA, the PBM binding z-score was found to be 4.83.
Sequence GCATATTGGTAATACAAGGTGAAAGTCCGATTGT yielded a PBM binding z-score of -0.16.
The result for TCATATAAGTAAACAGGTGAAAGTCCGTAAGTTA reads 1.28.
CAAACTAGGCCAAAGGTCAAAGTCGAGCCAACCA displayed a PBM binding z-score of 4.89.
In the case of ATCTCTAGGTGACAAGTTCAGTGAAAGAGAGGAC, the PBM binding z-score worked out at 1.63.
CATACAGGGTCAGCGAGGCCAGAGTAGGGACGGC had a PBM binding z-score of 5.93.
The result for CCTAGTTGGTCGAGGTCACACACGCTATAGGTAC reads 4.8.
The result for TCTTGTAGATCAGCAGGTTAAGAAGGCTGGCCAA reads 0.724; that for AATACAGGGTCATCGCAGGCCAGAGTACGCACAG, 5.31; that for AGAACGAGCGCAATGAGTTGATAGCACGGGTGGC, -0.0491.
On to CCTACTAGGTCATGGTCAGCTAATCTACAGTATG, for which the PBM binding z-score was found to be 1.8.
The sequence TCTTGTAGATCAGCATGTTAAGAAAGCTGGCCAA had a PBM binding z-score of 0.172.
In turn, TCATACAGGTGAAGGTAACTCAGGTACGCAGTCG registered a PBM binding z-score of 1.36.
The result for ATCGAAAGGTCGAGGTCAGTATAGAGAAAGGGAA reads 4.49.
Sequence ATACCAAGGTGATCGTGAGGTCGTAGATACTAAC yielded a PBM binding z-score of 2.42.
The result for CGAACGAGGGCATGAGTTGTTAGCAAATGCCGAT reads 0.896; that for AGAATGAGGTGATACGTAGATCAGGGAAGAAAGT, -0.0206; that for TGTCAAAGTTCAACGGTAACGTAAGTATCCACAC, 4.79.
In the case of TCTGCTAGGTCAAGGATGGTCAGCTAATCTGCTA, the PBM binding z-score came to 1.18.
The result for TCGAGTGGGTTACCAATGGGGCATTCAGCTTTCT reads 0.0141.
AGAATGAGGTTATACGTAGATCACGGAAGAAAGT yielded a PBM binding z-score of 1.61.
The result for TAGCCTAGGTCATGGGCCCGTATACCACGCGAAC reads 2.07; that for ATCGAAAGGTCGCGGTGAGTATAGAGAAAGGGAA, 3.74; that for CCTAGCAGGCCAGTGTCACTCAAGCATTTCGCTT, -0.398.
The result for CCTTACGGGTCACTGACAGGTTATAGCCTTTGGA reads 3.77; that for CCTATTTGTTGACCATAAGGGCAACCGAAGCTCG, 1.09.
